Screen size: about 2,400 compounds; about 580 (24%) were called active. Not all results are given here. A number with no mark means an inactive call.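 The calls were made as follows: active = activity change at or above the mean plus 3 SD of buffer wells without dofetilide, per plate; inactive = the rest.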
The molecules below were run against Potassium voltage-gated channel subfamily KQT member 2 (Rattus norvegicus) (UniProt O88943) (assay: KCNQ2 potentiation in CHO cells – cell-based, FluxOR thallium flux, counter-screen for hERG block protector project, confirmation (AID 1942;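 also: normalized value minus buffer-control mean plus three SD of buffer wells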)). Conditions: FluxOR thallium flux fluorescence, at 10 µM, stronger effect = higher value.
Potassium voltage-gated channel subfamily KQT member 2 (Rattus norvegicus), sequence (O88943 whole entry, looked up): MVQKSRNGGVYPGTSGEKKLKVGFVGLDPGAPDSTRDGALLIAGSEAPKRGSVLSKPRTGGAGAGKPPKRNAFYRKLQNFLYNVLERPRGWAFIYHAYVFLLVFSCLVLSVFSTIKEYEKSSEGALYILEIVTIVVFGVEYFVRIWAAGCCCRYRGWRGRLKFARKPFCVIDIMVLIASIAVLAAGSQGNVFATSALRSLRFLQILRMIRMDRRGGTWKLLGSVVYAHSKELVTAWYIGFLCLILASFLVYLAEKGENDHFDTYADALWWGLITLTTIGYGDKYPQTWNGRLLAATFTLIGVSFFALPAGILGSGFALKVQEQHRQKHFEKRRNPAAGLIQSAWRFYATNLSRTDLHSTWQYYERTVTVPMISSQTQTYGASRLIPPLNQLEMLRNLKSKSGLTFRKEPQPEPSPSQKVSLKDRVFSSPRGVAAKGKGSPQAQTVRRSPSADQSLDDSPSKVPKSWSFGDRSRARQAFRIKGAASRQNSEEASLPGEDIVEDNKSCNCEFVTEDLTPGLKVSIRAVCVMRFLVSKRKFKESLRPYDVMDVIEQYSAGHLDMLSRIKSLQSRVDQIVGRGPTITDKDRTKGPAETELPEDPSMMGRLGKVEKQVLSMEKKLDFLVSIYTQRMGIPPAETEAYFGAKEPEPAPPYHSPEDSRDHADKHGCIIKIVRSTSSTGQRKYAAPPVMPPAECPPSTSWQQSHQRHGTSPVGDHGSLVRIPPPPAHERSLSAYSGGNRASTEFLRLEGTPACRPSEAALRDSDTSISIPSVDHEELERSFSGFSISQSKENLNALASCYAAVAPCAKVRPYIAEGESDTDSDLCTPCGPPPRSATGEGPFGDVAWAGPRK

SMILES | activity change, less the hit threshold
CCNC(=O)C/C(C)=N/NC(=O)C(=O)Nc1ccc(CC)cc1 | 4.9% (active)
Cc1ccc(OCC(=O)NC(=S)Nc2ccc(Br)cn2)cc1C | -11.2%
CCCn1c(=S)[nH]c2sc3c(c2c1=O)CCCC3 | 72% (active)
CC(NC(=O)c1ccc(Br)cc1)c1ccc2c(c1)CCCC2 (centres undefined) | 33.3% (active)
COc1ccc(-n2nc(C(=O)NCC(=O)NCc3ccc(F)cc3)c3ccccc3c2=O)cc1OC | -10.3%
O=C(COC(=O)/C=C/c1ccc2c(c1)OCO2)NC1CC1 | -11.4%
O=c1c2ccc(Cl)cc2[nH]c(=S)n1CCC1=CCCCC1 | 9.4% (active)
O=C(NC(=S)Nc1ccccc1N1CCCC1)c1ccccc1Br | -29.8%
COCC(=O)Nc1cc(C)cn(Cc2c(F)cccc2Cl)c1=O | -15.1%
S=c1[nH]c2cc(-c3ccccc3)ccc2o1 | 86.2% (active)
CCCCc1c(O)nc(SCC(=O)O)[nH]c1=O | -17.9%
CCc1nc(C)ccc1OCC(=O)N1CCc2c([nH]c3ccccc23)C1c1ccccn1 (centres undefined) | -18.2%
O=C(Nc1cccnc1)c1ccc(COc2cc(Cl)ccc2Cl)o1 | -20%
O=C(/C=C/Nc1ccc(F)c(F)c1)c1cccs1 | -17.4%
CCCOc1ccc(C2NC(=S)NC(c3ccccc3)=C2C(=O)Nc2ccc(C)cc2)cc1OC (centres undefined) | -6.2%
COC(=O)/C=C1\S/C(=N/N=C/c2ccco2)NC1=O | -11%
O=C(c1csc(Nc2ccccc2Cl)n1)N1CCCC1 | -14.5%
Cc1ccc(C(=O)N2CCN(c3ccccc3)CC2)cc1S(=O)(=O)N1CCCC1 | 1.9% (active)
CSc1nc(C)c2c(n1)N(c1ccc(C(C)C)cc1)CC2 | -17.3%
O=[N+]([O-])c1ccc(Nc2ccc(Cl)cc2)nc1 | 3.5% (active)
O=C(NC(=S)Nc1ccccc1Cl)c1ccco1 | 10.4% (active)
COc1ccc(CCN2C(=O)CSC2=S)cc1OC | -24%
Cc1nnc(SCC2=C(C(=O)O)N3C(=O)C(NC(=O)Cn4nc(C(F)F)cc4C)C3SC2)s1 (centres undefined) | -16.5%
CCOC(=O)C1CCCN(C(=S)NC(=O)/C=C/c2ccc(F)cc2)C1 (centres undefined) | -20.7%
N#Cc1c(-c2ccco2)c2c([nH]c1=S)CCCC2 | -16.2%

SMILES | activity change, less the hit threshold
O=C(N/N=C/c1cc([N+](=O)[O-])ccc1O)c1ccc(COc2ccc3c(c2)CCC3)o1 | -47.5%
O=C(CCc1ccccc1)Nc1nccs1 | -23.4%
CSc1nc(C)c(Cc2ccccc2)c(=O)[nH]1 | -18.7%
O=S(=O)(NC(=S)NC1CCCCC1)c1ccc(Br)cc1 | 5.4% (active)
CCC1(c2ccc(Cl)cc2)NC(=S)N(c2ccc(C)cc2)N1 (centres undefined) | 83.8% (active)
COc1ccc(-n2cnc3ccccc3c2=O)c([N+](=O)[O-])c1 | -12.6%
Cn1nc(C(=O)Nc2ccc3c(c2)OCO3)c2ccccc2c1=O | -16.1%
CCCCCN(C(=O)CCC(=O)OCC(=O)N(C)C1CCCCC1)c1c(N)n(CCCC)c(=O)[nH]c1=O | -22.7%
CCc1ccc(/C=N/NC(=O)c2nnn(-c3nonc3N)c2C(C)C)cc1 | -25.3%
C=CCSC1=C(C#N)C(c2ccccc2)CC(=O)N1 (centres undefined) | -23.3%
CCOC(=O)c1c(/N=C/C2=C(O)CCCC2=O)sc2c1CCCC2 | -20.8%
O=C(/C=C/c1ccccc1)Nc1ccc(S(=O)(=O)N2CCOCC2)cc1 | -12.6%
CN(CC(=O)Nc1ccc(OC(F)(F)F)cc1)S(=O)(=O)c1cnc[nH]1 | -18.2%
COc1ccc(N2C(=O)CCC(C(=O)O)C2c2ccc(F)cc2)cc1 (centres undefined) | -16.9%
COc1ccccc1NC(=O)C(=O)NNC(=O)COc1ccc2ccccc2c1 | 93.1% (active)
c1ccc2oc(-c3nn4c(Cn5cnc6ccccc65)nnc4s3)cc2c1 | -19.1%
O=C(NC(=S)Nc1ccc(N2CCOCC2)c(Cl)c1)c1sc2ccccc2c1Cl | -10.6%
Cc1ccccc1C(=O)Nc1nc(=S)ss1 | 58.6% (active)
COc1ccc2nc(/N=C/c3c(C)[nH]n(-c4ccc(C)cc4C)c3=O)sc2c1 | 23% (active)
O=C(NC(=S)Nc1cc(C(F)(F)F)ccc1Cl)c1ccccc1 | -6.4%
COc1cc(/C=N/n2cnc3scc(-c4cccs4)c3c2=O)cc(OC)c1OC | -21%
CCC1(C)CC2(CCCN(CCC(=O)c3ccccc3)C2)CCO1 (centres undefined) | -25%
O=C(NC(=S)Nc1cccnc1)c1cc2ccccc2o1 | 10.1% (active)
O=C(O)Cc1cc(I)c(Oc2ccc(O)c(I)c2)c(I)c1 | 93.7% (active)
CCOc1ccc(C(=O)Nc2ccccc2C(=O)O)cc1 | -4%

SMILES | activity change, less the hit threshold
CC1CCN(c2ccc3c(c2)S(=O)(=O)c2ccccc2C3=O)CC1 | -25.4%
O=C(NC(=S)N1CCc2ccccc21)c1ccc(Br)o1 | 19.1% (active)
Cc1cccc(N2CCN(C(=O)CNC(=O)c3cccc([N+](=O)[O-])c3)CC2)c1C | -27.6%
Nc1ccc(Cl)c(NC(=O)c2cccs2)c1 | -12.3%
Cc1cccc(NC(=O)CN2C(=O)S/C(=C\c3cccn3-c3cccc(C(=O)O)c3)C2=O)c1 | -18.5%
CCOC(=O)c1c(O)c2ccccc2n(C)c1=O | -10.3%
COc1cc(S(=O)(=O)n2cnc(C)c2)ccc1Cl | -21.2%
CCOC(=O)C(=CNc1ccc(N2CCOCC2)cc1)C(=O)OCC | 0.3% (active)
O=C(N/N=C/C(Cl)=C/c1ccc([N+](=O)[O-])cc1)C(=O)Nc1ccc(C(=O)O)cc1 | -18.4%
CCOc1cc(-n2ncc(C#N)c2N)nc(SC)n1 | -21.7%
CC(=O)C1=C(O)C(=O)N(c2cccnc2)C1c1ccc(Cl)cc1 (centres undefined) | -25.8%
CC(C)(C)c1nc(SCC(=O)N2CCCC2)c2ccccc2n1 | -0.3%
CN(Cc1cccc(C(F)(F)F)c1)Cc1nc(-c2cnccn2)no1 | -21.7%
O=c1c(-c2ccccc2)nc(-c2ccccc2)cn1O | 65.1% (active)
Cc1ccc(O)c(C(=O)CC(=O)c2ccccc2Cl)c1 | -13.5%
Cc1ccc2nc(NC(=S)NC(=O)c3cccs3)sc2c1 | 5.5% (active)
CCSc1nnc(NC(=O)CC(C)C)s1 | -11.1%
Cc1ccc(S(=O)(=O)N2C(=O)/C(=C3\SC(=S)NC3=O)c3ccccc32)cc1 | -14.4%
O=C(NCc1ccco1)C1CCN(C(=O)Cc2ccccc2)CC1 | -17.3%
O=C(O)/C=C/c1cn(-c2ccccc2)nc1-c1ccc(-c2ccc([N+](=O)[O-])cc2)o1 | -18%
S=c1[nH]cnc2scc(-c3ccccc3)c12 | 44.9% (active)
O=C(Nc1nc(=S)ss1)c1ccc(Cl)cc1Cl | 100% (active)
CC1(C)Cc2c(ccc3ccccc23)C2=C(C(=O)N3CCCC3)C(=O)C(=O)N21 | -11.1%
Cc1ccccc1Cn1nc(C)c(NC(=O)c2ccccc2)c1C | 51.6% (active)
CCC(C)NC(=O)CSc1ncnc2sccc12 (centres undefined) | -14.8%

SMILES | activity change, less the hit threshold
O=C(NC(=S)N1CCN(c2nc(-c3ccccc3)cs2)CC1)c1cncc(Br)c1 | 45.1% (active)
CCOc1ccc(NC(=O)CN(C)C(=O)c2c(-c3c(F)cccc3Cl)noc2C)cc1OCC | -16.8%
COc1ccc(C(=O)NNC(=O)CSc2nnc(COc3ccccc3)n2C)cc1 | -15.5%
Cc1nc2cc3sc(C)nc3cc2s1 | -9.2%
Cc1cccc(N(C(=O)c2csnn2)C(C(=O)NCc2ccccc2)c2ccncc2)c1 (centres undefined) | -10.4%
CC(=O)N(C1=C(N)C(=O)c2ccccc2C1=O)C(C)C | -9.1%
COc1ccc(-c2nc(-c3ccccn3)ncc2S(C)(=O)=O)cc1 | -15.6%
Cc1ccc(-c2csc3nc[nH]c(=S)c23)cc1 | 41% (active)
CCCCCCc1cc2cc(-c3nnc(-c4ccccc4O)o3)c(=O)oc2cc1O | -7%
COc1ccc(OCC(=O)Nc2c3c(nn2-c2ccc(OC)cc2)CS(=O)(=O)C3)cc1 | -16.4%
O=C(CCc1ccc(S(=O)(=O)N2CCCCC2)cc1)c1nnc(-c2ccccc2)o1 | -13.3%
O=C(NC(=S)Nc1ccccc1)c1cc(-c2ccccc2)nc2ccccc12 | -5.5%
O=C(NC(=S)Nc1ccc(N2CCCCC2)cc1)c1cccs1 | -9.5%
Cn1c(=O)c(-c2cc(=O)[nH][nH]2)c(O)c2ccccc21 | -13.7%
COc1ccc(CCNC(=O)CSc2ccc3nnc(CCNC(=O)c4ccccc4)n3n2)cc1OC | -18.6%
COc1ccc(Br)cc1CNc1ccccc1 | -21.6%
Nc1nc2n(n1)C(=O)CC(c1ccc(Cl)cc1)N2 (centres undefined) | -10.5%
Cc1nnc2c(SC(C)C)nc3ccccc3n12 | -19.3%
CC(C)Oc1cccc(C(=O)NC(=S)N2CCN(c3ccc(C(F)(F)F)cc3[N+](=O)[O-])CC2)c1 | -12.3%
C=CCN(CC=C)C(=S)NC(=O)Cc1cccc2ccccc12 | 3.6% (active)
Nc1ccc(NC(=O)Nc2ccc(N)cc2)cc1 | -14.5%
Nc1nc(O)c(N=Nc2ccc(S(N)(=O)=O)cc2)c(=O)[nH]1 | -16.5%
O=C(NNC(=O)C12CC3CC(CC(O)(C3)C1)C2)c1ccccc1O | -1.7%
COc1ccccc1NC(=O)C1CCCN1C(=O)Nc1ccc(F)cc1 (centres undefined) | -19.8%
